Unmarked numbers belong to inactive results. For some of these results: Potency and affinity values are given separately. The source made the active and inactive calls. Unless noted, no rule for the calls is given here.

Growth inhibition, inhibition and outcome data for five compounds are collected here from PubChem BioAssay.

Test [1] can be described thus: antimalarial activity against Dd2 strain (AID 2302;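 active = growth inhibition above 50% at the single 2 µM test dose, taken to imply half-maximal potency below 2 µM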;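 also: 0% = DMSO untreated growth and 100% = chloroquine plus artemisinin killed control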). To be noted: P. falciparum Dd2 in RBCs, LDH growth readout, 72 h; at 2 µM; hits give high values.
Test [2] can be described thus: HepG2 cytotoxicity, primary screen, cytotoxicity control for P. falciparum antimalarial project, cell-based, ATP luminescence (AID 2303;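 active = inhibition above 50%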;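 also: 0% = DMSO wells and 100% = digitonin-killed cells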). The settings on record: HepG2 viability, 24-48 h, at 10 µM, hits give high values.
For test [3], the target named is L-lactate dehydrogenase (Plasmodium falciparum (isolate CDC / Honduras)) (UniProt Q27743). Description: PfLDH activity inhibition – cell lysate, 3D7 strain, counter-screen for P. falciparum growth inhibition project (AID 2304).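 Also: 0% = vehicle and 100% = reference inhibitor.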 To be noted: P. falciparum 3D7 crude extract, LDH APAD/NBT absorbance; at 2 µM; hits give high values.
Test [4] in a line: inhibition of 3D7 malaria parasite growth – strain 3D7 (AID 2306).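 Also: 0% = DMSO wells and 100% = chloroquine plus artemisinin control wells.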 To be noted: P. falciparum 3D7 erythrocytic growth, LDH absorbance, 72 h; at 2 µM; hits give high values.
The target of test [5] is Calcium-dependent protein kinase 1 (Plasmodium falciparum (isolate 3D7)) (UniProt P62344). Description: PfCDPK1 kinase inhibitors, biochemical, TCAMS library (AID 1159585; cut-off not given, nearly all actives have IC50 up to about 0.98 µM;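 also: inhibitors leave more ATP so luminescence rises with inhibition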). The settings on record: recombinant PfCDPK1, Kinase-Glo ATP depletion luminescence. (Kinase-Glo reads ATP consumption through a luciferase reaction.)
For test [6], the target named is Plasmodium falciparum protein kinase 6 (PK6, PF3D7_1337100) (UniProt Q8IDW1). Description: PfPK6 kinase inhibitors, biochemical, TCAMS library (AID 1159586). The settings on record: recombinant PfPK6, Kinase-Glo ATP depletion luminescence.
Test [7] has as its target Protein kinase 7 (PK7), Plasmodium falciparum 3D7 (PF3D7_0213400) (UniProt Q7YTF7). Description: inhibition of Plasmodium PK7 catalytic activity – biochemical, TCAMS antimalarial set, Kinase-Glo luminescence (AID 1159587). The settings on record: recombinant PfPK7, Kinase-Glo ATP depletion luminescence.
For test [8], the target named is Calcium-dependent protein kinase 4 (Plasmodium falciparum (isolate 3D7)) (UniProt Q8IBS5). Description: PfCDPK4 kinase inhibitors, biochemical, TCAMS library (AID 1159588; cut-off not given, nearly all actives have IC50 up to about 0.91 µM). To be noted: recombinant PfCDPK4, Kinase-Glo ATP depletion luminescence.
Calcium-dependent protein kinase 4 (Plasmodium falciparum (isolate 3D7)), sequence (Q8IBS5 whole entry, looked up): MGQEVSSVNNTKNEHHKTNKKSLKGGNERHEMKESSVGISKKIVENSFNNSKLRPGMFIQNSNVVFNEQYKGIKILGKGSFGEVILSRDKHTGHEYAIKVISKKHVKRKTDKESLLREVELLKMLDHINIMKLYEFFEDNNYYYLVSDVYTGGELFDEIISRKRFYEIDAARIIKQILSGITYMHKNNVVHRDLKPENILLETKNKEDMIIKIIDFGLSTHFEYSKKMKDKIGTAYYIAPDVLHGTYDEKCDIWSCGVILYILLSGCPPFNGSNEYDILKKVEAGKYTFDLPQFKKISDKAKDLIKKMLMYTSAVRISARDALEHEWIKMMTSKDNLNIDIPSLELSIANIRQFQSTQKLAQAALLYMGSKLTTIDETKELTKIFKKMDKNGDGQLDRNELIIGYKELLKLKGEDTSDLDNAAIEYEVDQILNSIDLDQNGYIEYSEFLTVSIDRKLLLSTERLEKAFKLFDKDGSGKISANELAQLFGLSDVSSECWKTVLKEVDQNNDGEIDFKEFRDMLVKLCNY

Protein kinase 7 (PK7), Plasmodium falciparum 3D7 (PF3D7_0213400), sequence (Q7YTF7 1-343): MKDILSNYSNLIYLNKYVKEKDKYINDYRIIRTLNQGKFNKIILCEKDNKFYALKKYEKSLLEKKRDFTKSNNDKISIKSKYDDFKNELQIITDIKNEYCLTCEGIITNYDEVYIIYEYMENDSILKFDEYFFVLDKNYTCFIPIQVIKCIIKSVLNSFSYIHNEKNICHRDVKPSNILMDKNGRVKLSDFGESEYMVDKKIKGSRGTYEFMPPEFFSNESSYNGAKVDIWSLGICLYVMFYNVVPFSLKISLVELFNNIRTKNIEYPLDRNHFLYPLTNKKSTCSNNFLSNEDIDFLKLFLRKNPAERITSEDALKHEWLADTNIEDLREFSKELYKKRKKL
Plasmodium falciparum protein kinase 6 (PK6, PF3D7_1337100), sequence (Q8IDW1 1-305): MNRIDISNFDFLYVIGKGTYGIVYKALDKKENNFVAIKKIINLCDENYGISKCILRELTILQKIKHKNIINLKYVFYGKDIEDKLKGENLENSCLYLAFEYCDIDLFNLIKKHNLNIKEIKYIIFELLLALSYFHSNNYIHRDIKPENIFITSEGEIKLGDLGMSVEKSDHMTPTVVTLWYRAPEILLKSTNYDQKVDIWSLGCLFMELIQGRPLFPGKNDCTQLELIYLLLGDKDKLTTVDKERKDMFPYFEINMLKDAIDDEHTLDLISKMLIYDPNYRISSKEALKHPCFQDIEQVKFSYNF
Calcium-dependent protein kinase 1 (Plasmodium falciparum (isolate 3D7)), sequence (P62344 whole entry, looked up): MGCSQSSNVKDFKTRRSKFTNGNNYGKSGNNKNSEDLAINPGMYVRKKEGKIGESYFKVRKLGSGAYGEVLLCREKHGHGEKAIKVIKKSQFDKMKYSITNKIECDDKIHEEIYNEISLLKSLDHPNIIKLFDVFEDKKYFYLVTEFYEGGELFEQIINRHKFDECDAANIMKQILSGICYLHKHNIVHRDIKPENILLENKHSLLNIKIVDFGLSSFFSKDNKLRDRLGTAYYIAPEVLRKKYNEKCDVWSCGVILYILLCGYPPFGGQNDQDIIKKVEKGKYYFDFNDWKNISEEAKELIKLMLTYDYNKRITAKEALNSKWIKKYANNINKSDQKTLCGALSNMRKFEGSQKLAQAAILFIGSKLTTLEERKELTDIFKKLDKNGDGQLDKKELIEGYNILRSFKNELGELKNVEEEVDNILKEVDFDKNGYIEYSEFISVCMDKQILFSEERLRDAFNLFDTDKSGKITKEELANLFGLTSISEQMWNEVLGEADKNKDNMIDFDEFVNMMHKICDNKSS
L-lactate dehydrogenase (Plasmodium falciparum (isolate CDC / Honduras)), sequence (Q27743 whole entry, looked up): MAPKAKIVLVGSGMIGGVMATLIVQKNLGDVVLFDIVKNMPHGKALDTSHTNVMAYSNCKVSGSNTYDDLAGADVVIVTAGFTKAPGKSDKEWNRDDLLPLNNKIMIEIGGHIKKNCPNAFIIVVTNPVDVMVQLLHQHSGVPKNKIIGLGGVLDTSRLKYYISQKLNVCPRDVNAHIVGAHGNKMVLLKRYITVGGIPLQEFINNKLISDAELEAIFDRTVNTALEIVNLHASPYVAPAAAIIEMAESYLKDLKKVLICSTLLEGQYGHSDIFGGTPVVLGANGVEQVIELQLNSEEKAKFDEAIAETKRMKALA

As a reminder, the inhibition is the change of the read-out against control, counted positive when it falls. Take `Cc1cccc2[nH]c(-c3cccc(-c4ccc(CN5CCC(C(N)=O)CC5)cc4)c3)nc12`: the growth inhibition in test [1] was 9%; in test [4] it was 89% (active). Also, the inhibition is -1% in test [2] and 4% in test [3]. The result in test [5], in test [6], in test [7] and in test [8] was inactive.

`COc1ccc(C2N=C(N)N=C(N)N2OCc2ccccc2)cc1OC` (stereo not given): the results for the growth inhibition in test [1] and in test [4] were 2% and 95% (active), respectively. In addition, the inhibition in test [2] is 1%; in test [3] it was 0%. In addition, the result in test [5], in test [6], in test [7] and in test [8] was inactive.

With `CN(C)Cc1ccc(-c2cc3c(Nc4ccc(OCc5cccc(F)c5)c(Cl)c4)ncnc3s2)[nH]1`, the results for the growth inhibition in test [1] and in test [4] were 84% (active) and 100% (active), respectively. Besides, the inhibition in test [2] is 8%; in test [3] it was -1%. Besides, the result in test [5], in test [6], in test [7] and in test [8] was inactive.

As to `Cc1cccc(C)c1CNc1cccc(-c2nc(C)c(C)[nH]2)c1`, the growth inhibition in test [1] is 44%; in test [4], 99% (active). For the same compound, the inhibition in test [2] was 58% (active); in test [3], -3%. For the same compound, the outcome in test [5], in test [6], in test [7] and in test [8] was inactive.

On to `O=C(Nc1cccc(C(F)(F)F)c1)c1ccc(S(=O)(=O)NC2CCN(CC3CCCCC3)CC2)cc1`, for which the growth inhibition in test [1] was -3%; in test [4], 83% (active). For the same compound, the values for the inhibition in test [2] and in test [3] were 25% and 0%, respectively. Besides, the result in test [5], in test [6], in test [7] and in test [8] was inactive.
